Records with an inconclusive call do not appear. The source made the active and inactive calls. Unless noted, calls come from the whole dose curve; as a rule, active = well fitted curve in the direction sought with a large enough effect in the repeat runs; inconclusive = weak or mixed curves; inactive = no such curve, though single readings can be large; an effect the other way counts as inactive or inconclusive.
Experiments:
[1] = qHTS assay to test for compound auto fluorescence at 535 nm (green) in HEK293 cells (AID 720680)
[2] = qHTS assay to test for compound auto fluorescence at 460 nm (blue) in HEK293 cell free culture (AID 720681)
In short: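 Test compounds were pinned into cell-free culture medium (DMEM with 10% FBS) and fluorescence was read directly at Ex/Em 405/460 nm. Signals were expressed as fluorescence equivalents of triamterene, with DMSO vehicle as control.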

[3] = qHTS assay to test for compound auto fluorescence at 535 nm (green) in HEK293 cell free culture (AID 720682)
In short: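 Read-out: 485/535 nm fluorescence intensity, calibrated against fluorescein. Medium only (DMEM + 10% FBS, no cells); test compound or DMSO vehicle added by pintool before plate reading.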

[4] = qHTS assay to test for compound auto fluorescence at 590 nm (red) in HEK293 cell free culture (AID 720683)
In short: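 Tox21 10K library compounds were pinned into cell-free DMEM with 10% FBS and fluorescence was read at excitation 540 nm. Activity is expressed as Rose Bengal sodium equivalency.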

[5] = qHTS assay to test for compound auto fluorescence at 590 nm (red) in HepG2 cell free culture (AID 720684)
In short: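 Ex 540 / Em 590 nm read of compound in cell-free MEM (10% FBS). Rose Bengal sodium reference.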

[6] = qHTS assay to test for compound auto fluorescence at 460 nm (blue) in HepG2 cell free culture (AID 720685)
In short: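 Cell-free plates of MEM plus 10% FBS received 23 nL compound or DMSO vehicle; blue-channel (405/460 nm) intensity scored against triamterene as reference fluorophore.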

[7] = qHTS assay to test for compound auto fluorescence at 535 nm (green) in HepG2 cell free culture (AID 720686)
[8] = qHTS assay to test for compound auto fluorescence at 460 nm (blue) in HepG2 cells (AID 720687)
In short: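 Cells (2,000/well in MEM with 10% FBS) attached overnight at 37 C, then were exposed to compound or DMSO for 1 hr at 37 C, 5% CO2. Fluorescence read at Ex/Em 405/460 nm, expressed as triamterene-equivalent signal.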

[9] = target: Glucocorticoid receptor (Homo sapiens) (UniProt P04150); assay: qHTS assay to identify small molecule agonists of the glucocorticoid receptor (GR) signaling pathway (AID 720691; active = well fitted activation curve with a large enough effect in the signal ratio in the repeat runs, not every such curve was filed as active; the % refers to the signal ratio)
Glucocorticoid receptor (Homo sapiens), sequence (P04150 whole entry, looked up): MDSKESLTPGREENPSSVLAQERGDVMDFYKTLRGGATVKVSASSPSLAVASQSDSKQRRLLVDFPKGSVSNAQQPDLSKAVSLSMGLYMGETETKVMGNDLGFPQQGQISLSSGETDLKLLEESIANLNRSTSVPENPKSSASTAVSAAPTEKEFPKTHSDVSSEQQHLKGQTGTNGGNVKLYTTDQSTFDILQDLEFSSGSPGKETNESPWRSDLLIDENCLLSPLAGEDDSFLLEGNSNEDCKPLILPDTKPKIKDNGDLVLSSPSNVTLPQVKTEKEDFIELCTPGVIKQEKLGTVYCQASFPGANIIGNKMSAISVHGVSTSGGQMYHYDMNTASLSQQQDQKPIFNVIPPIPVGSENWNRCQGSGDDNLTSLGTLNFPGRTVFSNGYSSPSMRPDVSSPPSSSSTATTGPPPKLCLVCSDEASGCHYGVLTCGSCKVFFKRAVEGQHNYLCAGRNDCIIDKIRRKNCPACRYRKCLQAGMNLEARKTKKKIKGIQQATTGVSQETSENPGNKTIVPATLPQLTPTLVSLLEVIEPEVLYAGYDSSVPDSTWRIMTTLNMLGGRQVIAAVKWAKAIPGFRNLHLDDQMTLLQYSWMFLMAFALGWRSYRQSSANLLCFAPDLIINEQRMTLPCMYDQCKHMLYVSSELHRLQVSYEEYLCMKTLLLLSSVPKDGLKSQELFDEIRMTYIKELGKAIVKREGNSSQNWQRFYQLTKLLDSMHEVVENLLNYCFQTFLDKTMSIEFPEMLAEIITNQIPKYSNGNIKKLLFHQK
In short: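 HeLa GR-bla reporter line; cells pre-incubated 4 h, compound in DMSO 18 h at 37 C; LiveBLAzer B/G FRET substrate 2 h RT; fluorescence intensity read-out.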

[10] = target: Glucocorticoid receptor (Homo sapiens) (UniProt P04150); assay: qHTS assay to identify small molecule antagonists of the glucocorticoid receptor (GR) signaling pathway (AID 720692; active = well fitted inhibition curve with a large enough effect in the signal ratio in the repeat runs, not every such curve was filed as active; the % refers to the signal ratio)
In short: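 Read-out: beta-lactamase FRET substrate fluorescence, 2 h at room temperature, in HeLa cells stably carrying a GRE-driven bla reporter. Compounds were co-incubated with 5 nM dexamethasone agonist (final) for 18 h at 37 C.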

[11] = qHTS assay to identify small molecule antagonists of the glucocorticoid receptor (GR) signaling pathway - cell viability counter screen (AID 720693); note: nearly all actives have a fitted effect of over 55% in size
[12] = qHTS assay for identifying genotoxic compounds that show differential cytotoxicity against isogenic chicken DT40 cell lines with known DNA damage response pathways - wild type cell line (AID 743012); note: nearly all actives have a fitted effect of over 60% in size
In short: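 CellTiter-Glo luminescence readout of viability in wild type DT40 cells after 40 h compound exposure at 37 C/5% CO2; 300 cells/well; reagent incubated 30 min at room temperature before reading.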

[13] = qHTS assay for identifying genotoxic compounds that show differential cytotoxicity against isogenic chicken DT40 cell lines with known DNA damage response pathways - Rev3 mutant cell line (AID 743014); note: nearly all actives have a fitted effect of over 55% in size
[14] = qHTS assay for identifying genotoxic compounds that show differential cytotoxicity against isogenic chicken DT40 cell lines with known DNA damage response pathways - Rad54/Ku70 mutant cell line (AID 743015); note: nearly all actives have a fitted effect of over 60% in size
[15] = qHTS assay to identify small molecule antagonists of the androgen receptor (AR) signaling pathway - cell viability counter screen (AID 743033; note: nearly all actives have a fitted effect of over 45% in size)
[16] = qHTS assay to identify small molecule antagonists of the androgen receptor (AR) signaling pathway using the MDA cell line - cell viability counter screen (AID 743041; note: nearly all actives have a fitted effect of over 45% in size)
In short: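 In this qHTS counter assay, fluorescence intensity after CellTiter-Fluor addition indicated viability of MDA-kb2 AR-luc cells given compounds and R1881 for 16 h at 37C.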

[17] = target: Androgen receptor (Homo sapiens) (UniProt P10275); assay: qHTS assay to identify small molecule antagonists of the androgen receptor (AR) signaling pathway (AID 743035; active = well fitted inhibition curve with a large enough effect in the signal ratio in the repeat runs, not every such curve was filed as active; the % refers to the signal ratio)
Androgen receptor (Homo sapiens), sequence (P10275 whole entry, looked up): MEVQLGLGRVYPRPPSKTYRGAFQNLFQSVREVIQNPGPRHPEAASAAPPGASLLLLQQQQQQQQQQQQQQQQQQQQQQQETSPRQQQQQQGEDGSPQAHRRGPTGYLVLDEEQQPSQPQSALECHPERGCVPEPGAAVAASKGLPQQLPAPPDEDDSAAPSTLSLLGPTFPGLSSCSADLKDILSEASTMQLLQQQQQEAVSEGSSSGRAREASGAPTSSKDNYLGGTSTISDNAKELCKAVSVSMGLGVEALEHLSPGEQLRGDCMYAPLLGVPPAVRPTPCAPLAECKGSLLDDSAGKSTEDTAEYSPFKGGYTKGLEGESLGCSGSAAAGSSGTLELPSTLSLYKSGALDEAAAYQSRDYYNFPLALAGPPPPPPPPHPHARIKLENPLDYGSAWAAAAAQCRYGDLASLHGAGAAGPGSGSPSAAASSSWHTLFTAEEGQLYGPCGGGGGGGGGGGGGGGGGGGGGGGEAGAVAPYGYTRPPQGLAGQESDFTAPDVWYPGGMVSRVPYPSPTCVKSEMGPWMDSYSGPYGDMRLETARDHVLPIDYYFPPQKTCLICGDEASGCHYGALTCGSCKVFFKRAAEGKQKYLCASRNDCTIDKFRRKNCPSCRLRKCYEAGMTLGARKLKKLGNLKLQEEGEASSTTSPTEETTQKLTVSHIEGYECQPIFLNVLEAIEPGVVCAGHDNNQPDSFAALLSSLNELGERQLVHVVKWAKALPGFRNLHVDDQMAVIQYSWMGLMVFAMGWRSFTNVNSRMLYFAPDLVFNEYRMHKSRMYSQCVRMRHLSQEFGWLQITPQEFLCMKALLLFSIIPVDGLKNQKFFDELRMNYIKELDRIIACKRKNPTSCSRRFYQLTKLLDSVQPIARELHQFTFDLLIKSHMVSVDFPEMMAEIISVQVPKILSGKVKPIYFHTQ
In short: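 AR-bla HEK293 reporter cells; 4 h settle at 37C/5% CO2; compound + R1881 agonist, 16 h at 37C; LiveBLAzer B/G FRET substrate 2 h RT; fluorescence intensity read. qHTS format.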

[18] = target: Androgen receptor (Homo sapiens) (UniProt P10275); assay: qHTS assay to identify small molecule agonists of the androgen receptor (AR) signaling pathway (AID 743036; active = well fitted activation curve with a large enough effect in the signal ratio in the repeat runs, with a control signal flat, not every such curve was filed as active; the % refers to the signal ratio)
In short: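 HEK293 cells stably carrying a UAS-driven beta-lactamase reporter (GeneBLAzer AR-UAS-bla-GripTite) were plated at 2,000 cells/well, rested 4 h at 37C, then exposed to compounds in DMSO for 16 h. LiveBLAzer B/G FRET substrate was added for 2 h at room temperature; fluorescence read.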

[19] = target: Androgen receptor (Homo sapiens) (UniProt P10275); assay: qHTS assay to identify small molecule agonists of the androgen receptor (AR) signaling pathway using the MDA cell line (AID 743040; note: nearly all actives have a fitted effect of over 20% in size); settings: MDA-kb2 AR-luc cells, MMTV luciferase, 16 h, hits give high values
In short: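 Cell-based luciferase reporter: MDA-kb2, MMTV promoter (AR + GR response elements). 16 h compound exposure at 37C; ONE-Glo, 30 min RT, luminescence.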

[20] = target: Androgen receptor (Homo sapiens) (UniProt P10275); assay: qHTS assay to identify small molecule antagonists of the androgen receptor (AR) signaling pathway using the MDA cell line (AID 743042; note: nearly all actives have a fitted effect of over 55% in size)
In short: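 MDA-kb2 cells (human breast carcinoma, stably carrying an MMTV-luciferase reporter responsive to AR and GR) were plated at 3,000 cells/well and preincubated 5 hr at 37C, then given compound plus R1881 agonist for 16 h. ONE-Glo luminescence was read.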
% is set by controls: 0 for no effect and ±100 for the full control effect.

NCCNCCNCCN
inactive: outcome [1] | Potency [2] | outcome [3] | outcome [4] | outcome [5] | Potency [6] | outcome [7] | Potency [8] | outcome [9] | Potency [10] | Potency [11] | Potency [12] | Potency [13] | Potency [14] | Potency [15] | Potency [16]

CC(=O)C(C)C
inactive: outcome [1] | Potency [2] | outcome [3] | outcome [4] | outcome [5] | Potency [6] | outcome [7] | Potency [8] | outcome [9] | Potency [10] | Potency [11] | Potency [12] | Potency [13] | Potency [14] | Potency [15] | Potency [16]

N#CCC(=O)O
inactive: outcome [1] | Potency [2] | outcome [3] | outcome [4] | outcome [5] | Potency [6] | outcome [7] | Potency [8] | outcome [9] | Potency [10] | Potency [11] | Potency [12] | Potency [13] | Potency [14] | Potency [15] | Potency [16]

CC/C(C)=N/O
inactive: outcome [1] | Potency [2] | outcome [3] | outcome [4] | outcome [5] | Potency [6] | outcome [7] | Potency [8] | outcome [9] | Potency [10] | Potency [11] | Potency [12] | Potency [13] | Potency [14] | Potency [15] | Potency [16]

CCOC(=O)c1ccc(O)cc1
inactive: outcome [1] | Potency [2] | outcome [3] | outcome [4] | outcome [5] | Potency [6] | outcome [7] | Potency [8] | outcome [9] | Potency [10] | Potency [11] | Potency [12] | Potency [13] | Potency [14] | Potency [15] | Potency [16]

CC1(C)C(=O)N(Cl)C(=O)N1Cl
inactive: outcome [1] | Potency [2] | outcome [3] | outcome [4] | outcome [5] | Potency [6] | outcome [7] | Potency [8] | outcome [9] | Potency [10] | Potency [11] | Potency [12] | Potency [13] | Potency [14] | Potency [15] | Potency [16]

Cc1ccc(Cl)cc1
inactive: outcome [1] | Potency [2] | outcome [3] | outcome [4] | outcome [5] | Potency [6] | outcome [7] | Potency [8] | outcome [9] | Potency [10] | Potency [11] | Potency [12] | Potency [13] | Potency [14] | Potency [15] | Potency [16]

CC(=O)OCCC(C)C
inactive: outcome [1] | Potency [2] | outcome [3] | outcome [4] | outcome [5] | Potency [6] | outcome [7] | Potency [8] | outcome [9] | Potency [10] | Potency [11] | Potency [12] | Potency [13] | Potency [14] | Potency [15] | Potency [16]

CCCCCCCCO
inactive: outcome [1] | Potency [2] | outcome [3] | outcome [4] | outcome [5] | Potency [6] | outcome [7] | Potency [8] | outcome [9] | Potency [10] | Potency [11] | Potency [12] | Potency [13] | Potency [14] | Potency [15] | Potency [16]

CCCCCC(C)=O
inactive: outcome [1] | Potency [2] | outcome [3] | outcome [4] | outcome [5] | Potency [6] | outcome [7] | Potency [8] | outcome [9] | Potency [10] | Potency [11] | Potency [12] | Potency [13] | Potency [14] | Potency [15] | Potency [16]

CCc1cccc(CC)c1N
inactive: outcome [1] | Potency [2] | outcome [3] | outcome [4] | outcome [5] | Potency [6] | outcome [7] | Potency [8] | outcome [9] | Potency [10] | Potency [11] | Potency [12] | Potency [13] | Potency [14] | Potency [15] | Potency [17] | Potency [18] | activity change ([19]; at 70.3 µM (top of the series)) 0.738% | activity change ([19]; at 95 µM (top of the series)) 0.21% | Potency [16] | Potency [20]

CCCCCCCCC(=O)O
inactive: outcome [1] | Potency [2] | outcome [3] | outcome [4] | outcome [5] | Potency [6] | outcome [7] | Potency [8] | outcome [9] | Potency [10] | Potency [11] | Potency [12] | Potency [13] | Potency [14] | Potency [15] | Potency [16]

CC(=O)Nc1ccc(CC(=O)O)cc1
inactive: outcome [1] | Potency [2] | outcome [3] | outcome [4] | outcome [5] | Potency [6] | outcome [7] | Potency [8] | outcome [9] | Potency [10] | Potency [11] | Potency [12] | Potency [13] | Potency [14] | Potency [15] | Potency [16]

C=C(C)CC(C)(C)C
inactive: outcome [1] | Potency [2] | outcome [3] | outcome [4] | outcome [5] | Potency [6] | outcome [7] | Potency [8] | outcome [9] | Potency [10] | Potency [11] | Potency [12] | Potency [13] | Potency [14] | Potency [15] | Potency [16]

Cc1ccc(C(C)C)cc1
inactive: outcome [1] | Potency [2] | outcome [3] | outcome [4] | outcome [5] | Potency [6] | outcome [7] | Potency [8] | outcome [9] | Potency [10] | Potency [11] | Potency [12] | Potency [13] | Potency [14] | Potency [15] | Potency [17] | Potency [18] | activity change ([19]; at 70.3 µM (top of the series)) 1.12% | activity change ([19]; at 95 µM (top of the series)) 0.115% | Potency [16] | Potency [20]

C=C1C[C@]23C[C@@]1(O)CC[C@H]2[C@@]12C=C[C@H](O)[C@@](C)(C(=O)O1)[C@H]2[C@@H]3C(=O)O
inactive: outcome [1] | Potency [2] | outcome [3] | outcome [4] | outcome [5] | Potency [6] | outcome [7] | Potency [8] | outcome [9] | Potency [10] | Potency [11] | Potency [12] | Potency [13] | Potency [14] | Potency [15] | Potency [16]

Reference: PubChem BioAssay (Tox21)
